Results from the supplement of paper PMC11555231.

Molecular target: PADI4, Q9UM07
Test: log2 enrichment score relative to parent PADI4_3 peptide (binding to PADI4); higher = tighter binding than parent
Conditions: CaCl2: 10 mM
Protocol: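 Deep mutational scan of the cyclic peptide PADI4_3 (ClAc-D-Tyr1 initiator, thioether-cyclised to Cys12, C-terminal Gly plus HA tag, mRNA-displayed). Positions 2-11 were each randomised by NNK codons; Met was reprogrammed as N-methyl-alanine (MeA). One round of equilibrium panning against bead-immobilised human PADI4 (100 nM, 10 mM CaCl2, RT). Log2 enrichment (bound/input frequency) relative to the parent sequence (0 = parent), mean of three independent selections.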

Chain of PADI4, Q9UM07 (Q9UM07 whole entry): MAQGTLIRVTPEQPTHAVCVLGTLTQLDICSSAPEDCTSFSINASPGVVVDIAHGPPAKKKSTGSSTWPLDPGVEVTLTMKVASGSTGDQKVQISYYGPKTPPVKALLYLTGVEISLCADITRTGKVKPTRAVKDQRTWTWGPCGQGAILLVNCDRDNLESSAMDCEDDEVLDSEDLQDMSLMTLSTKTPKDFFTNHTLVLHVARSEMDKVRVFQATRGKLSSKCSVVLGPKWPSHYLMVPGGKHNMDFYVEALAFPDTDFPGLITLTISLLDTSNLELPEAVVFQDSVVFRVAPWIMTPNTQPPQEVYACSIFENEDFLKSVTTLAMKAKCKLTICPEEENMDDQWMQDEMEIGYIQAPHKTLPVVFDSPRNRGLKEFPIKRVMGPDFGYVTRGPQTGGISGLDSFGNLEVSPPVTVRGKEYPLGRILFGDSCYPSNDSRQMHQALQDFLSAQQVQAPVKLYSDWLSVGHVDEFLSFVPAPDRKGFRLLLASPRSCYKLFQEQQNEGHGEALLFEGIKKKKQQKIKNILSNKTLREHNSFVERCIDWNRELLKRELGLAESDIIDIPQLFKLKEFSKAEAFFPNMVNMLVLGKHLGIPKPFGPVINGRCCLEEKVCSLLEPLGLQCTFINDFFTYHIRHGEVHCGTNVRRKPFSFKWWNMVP

## YRDHHYRHPKICG [PADI4_3_Y11I Y11I]
  log2 enrichment score: -3.77

## YIDHHYRHPKYCG [PADI4_3_R2I R2I]
  log2 enrichment score: -1.38

## YRDHGYRHPKYCG [PADI4_3_H5G H5G]
  log2 enrichment score: -3.73

## YRIHHYRHPKYCG [PADI4_3_D3I D3I]
  log2 enrichment score: -4.17

## YRDHHYRHGKYCG [PADI4_3_P9G P9G]
  log2 enrichment score: -2.45

## YRDHHYRHPQYCG [PADI4_3_K10Q K10Q]
  log2 enrichment score: -1.09

## YRGHHYRHPKYCG [PADI4_3_D3G D3G]
  log2 enrichment score: -3.8

## YRDHHYRHPKGCG [PADI4_3_Y11G Y11G]
  log2 enrichment score: -4.17

## YRDHHYRAPKYCG [PADI4_3_H8A H8A]
  log2 enrichment score: -3.62

## YRDHHYRGPKYCG [PADI4_3_H8G H8G]
  log2 enrichment score: -3.99

## YRAHHYRHPKYCG [PADI4_3_D3A D3A]
  log2 enrichment score: -2.97

## YRDHHYRHAKYCG [PADI4_3_P9A P9A]
  log2 enrichment score: -1.66

## YRLHHYRHPKYCG [PADI4_3_D3L D3L]
  log2 enrichment score: -2.88

## YRDHHYRHNKYCG [PADI4_3_P9N P9N]
  log2 enrichment score: -2.01

## YRDHHYRLPKYCG [PADI4_3_H8L H8L]
  log2 enrichment score: -3.01

## YRDAHYRHPKYCG [PADI4_3_H4A H4A]
  log2 enrichment score: -1.88

## YGDHHYRHPKYCG [PADI4_3_R2G R2G]
  log2 enrichment score: -3.89

## YRDGHYRHPKYCG [PADI4_3_H4G H4G]
  log2 enrichment score: -3.75

## YRDHHYLHPKYCG [PADI4_3_R7L R7L]
  log2 enrichment score: -2.09

## YRDHHYGHPKYCG [PADI4_3_R7G R7G]
  log2 enrichment score: -2.58

## YRDHNYRHPKYCG [PADI4_3_H5N H5N]
  log2 enrichment score: -3.38

## YRDHHYRHPNYCG [PADI4_3_K10N K10N]
  log2 enrichment score: -1.77

## YRDHHYRHPAYCG [PADI4_3_K10A K10A]
  log2 enrichment score: -1.7

## YRQHHYRHPKYCG [PADI4_3_D3Q D3Q]
  log2 enrichment score: -3.32

## YRDHHYRHPLYCG [PADI4_3_K10L K10L]
  log2 enrichment score: 0.693

## YRDIHYRHPKYCG [PADI4_3_H4I H4I]
  log2 enrichment score: -2.05

## YADHHYRHPKYCG [PADI4_3_R2A R2A]
  log2 enrichment score: -2.77

## YRDHHYRQPKYCG [PADI4_3_H8Q H8Q]
  log2 enrichment score: -3.37

## YRDHHYRHPKACG [PADI4_3_Y11A Y11A]
  log2 enrichment score: -4.24

## YRDHHYAHPKYCG [PADI4_3_R7A R7A]
  log2 enrichment score: 0.206

## YRDHHYRHPIYCG [PADI4_3_K10I K10I]
  log2 enrichment score: 2.81

## YRDNHYRHPKYCG [PADI4_3_H4N H4N]
  log2 enrichment score: -2.71

## YRDHHYRHPKNCG [PADI4_3_Y11N Y11N]
  log2 enrichment score: -3.81

## YRDHHYRHIKYCG [PADI4_3_P9I P9I]
  log2 enrichment score: -1.78

## YRDHHYRHPGYCG [PADI4_3_K10G K10G]
  log2 enrichment score: -2.43

## YRDHHLRHPKYCG [PADI4_3_Y6L Y6L]
  log2 enrichment score: -1.7

## YRDHAYRHPKYCG [PADI4_3_H5A H5A]
  log2 enrichment score: -2.12

## YRDHHYQHPKYCG [PADI4_3_R7Q R7Q]
  log2 enrichment score: -0.31

## YRDHHIRHPKYCG [PADI4_3_Y6I Y6I]
  log2 enrichment score: -2.71

## YRDHLYRHPKYCG [PADI4_3_H5L H5L]
  log2 enrichment score: -3.61

## YRDHHNRHPKYCG [PADI4_3_Y6N Y6N]
  log2 enrichment score: -2.28

## YRDHHYRIPKYCG [PADI4_3_H8I H8I]
  log2 enrichment score: -3.37

## YRDHHYNHPKYCG [PADI4_3_R7N R7N]
  log2 enrichment score: 1.37

## YRDHHYRHPKQCG [PADI4_3_Y11Q Y11Q]
  log2 enrichment score: -4.43

## YLDHHYRHPKYCG [PADI4_3_R2L R2L]
  log2 enrichment score: -0.745

## YQDHHYRHPKYCG [PADI4_3_R2Q R2Q]
  log2 enrichment score: -1.6

## YRDHHYRHQKYCG [PADI4_3_P9Q P9Q]
  log2 enrichment score: -1.71

## YRDHHARHPKYCG [PADI4_3_Y6A Y6A]
  log2 enrichment score: -1.95

## YRDHHYRHPKLCG [PADI4_3_Y11L Y11L]
  log2 enrichment score: -3.94

## YRDHIYRHPKYCG [PADI4_3_H5I H5I]
  log2 enrichment score: -3.45

## YRDHHYIHPKYCG [PADI4_3_R7I R7I]
  log2 enrichment score: -1.67

## YRDHQYRHPKYCG [PADI4_3_H5Q H5Q]
  log2 enrichment score: -3.72

## YRDHHGRHPKYCG [PADI4_3_Y6G Y6G]
  log2 enrichment score: -1.54

## YRDHHQRHPKYCG [PADI4_3_Y6Q Y6Q]
  log2 enrichment score: -1.94

## YNDHHYRHPKYCG [PADI4_3_R2N R2N]
  log2 enrichment score: -2.77

## YRNHHYRHPKYCG [PADI4_3_D3N D3N]
  log2 enrichment score: -2.8

## YRDHHYRHLKYCG [PADI4_3_P9L P9L]
  log2 enrichment score: -2.12

## YRDQHYRHPKYCG [PADI4_3_H4Q H4Q]
  log2 enrichment score: -0.57

## YRDHHYRNPKYCG [PADI4_3_H8N H8N]
  log2 enrichment score: -2.87
